S2 tox – Viability Counterscreen for Primary qHTS for Inhibitors of ATXN expression. AID 651635, 2014. S2 cells (HEK-293 line with an ATXN2-luciferase reporter) viability, CellTiter-Fluor protease fluorescence, 24 h. hit rate 0.49% among 400,000. Potency, µM (doses to about 56.7 µM), actives largely listed as cytotoxic; also: potency is read from the fitted curve at half-maximal effect; nearly all actives have a fitted effect of over 40% in size
HepG2 viability – qHTS for Inhibitors of TGF-b: Cytotox Counterscreen | hit rate 0.76% among 410,000 | Potency, µM (series often up to 46.1 µM), inactives show at the highest dose activity change, negative = cytotoxicity, usual class: cytotoxic | HepG2 CAGA-GFP viability, ATP luminescence, 18 h; also: potency is read from the fitted curve at half-maximal effect
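CellTiter-Glo luminescence gave cytotoxicity after 18 hours at 37 degrees C. The cells were HepG2 CAGA-GFP in 1% FBS DMEM, stimulated with 500 pg/mL TGF-beta after compound addition. %Activity was normalised to no-cell wells (complete cell-killing) and DMSO (no toxicity), and curves were fitted and classified.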
ATXN2 expr inh – Primary qHTS for Inhibitors of ATXN expression; HEK-293 ATXN2-luciferase reporter, luminescence, 24 h; Potency, µM (series often up to 57 µM), inactives show at the highest dose activity change, negative = inhibition, actives largely listed as inhibitors; hit rate 0.72% among 360,000; also: potency is read from the fitted curve at half-maximal effect; % is scaled to controls: 0 for no effect and ±100 for the full control effect; nearly all actives have a fitted effect of over 55% in size
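qHTS (up to 57 uM final) was run with 24 h compound exposure of reporter cells at 37 °C. Each well was multiplexed: SteadyGlo luminescence measured ATXN2-luciferase expression after a fluorogenic Gly-Phe-AFC viability readout (25 uM final).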
DRD3 agonist – qHTS of D3 Dopamine Receptor Agonist: qHTS | D3R DiscoveRx beta-arrestin cells, luminescence, 90 min | hit rate 0.58% among 410,000 | D(3) dopamine receptor (Homo sapiens), P35462 | max activation, %; in the data active = max activation above about 30%; also: 0% is about no effect
Target sequence (P35462 whole entry, looked up): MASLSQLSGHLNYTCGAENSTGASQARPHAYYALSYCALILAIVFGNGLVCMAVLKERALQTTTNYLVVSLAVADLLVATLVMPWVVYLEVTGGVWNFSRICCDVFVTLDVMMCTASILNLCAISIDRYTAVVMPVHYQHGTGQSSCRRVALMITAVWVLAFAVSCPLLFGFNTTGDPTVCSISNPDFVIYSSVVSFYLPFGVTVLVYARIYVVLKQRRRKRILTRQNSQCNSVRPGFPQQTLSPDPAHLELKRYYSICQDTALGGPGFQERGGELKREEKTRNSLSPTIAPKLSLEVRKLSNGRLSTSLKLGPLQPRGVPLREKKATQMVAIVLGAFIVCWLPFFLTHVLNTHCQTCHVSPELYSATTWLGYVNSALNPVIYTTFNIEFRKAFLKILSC
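Agonist mode: compounds and dopamine controls were applied to plated cells for 90 min at 37 degrees C after an overnight attachment at 1500 cells/well. Luminescent read-out followed 30 - 60 minutes at room temperature with DiscoveRx detection reagent.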
D3 antag – qHTS of D3 Dopamine Receptor Antagonist: qHTS; D(3) dopamine receptor (Homo sapiens), P35462; D3R cells, DiscoveRx beta-arrestin luminescence, antagonist mode; stronger effect = lower value; max response, negative = inhibition, %; hit rate 2.5% among 360,000; AID 652054, 2013; in the data active = max response below about -50%; inconclusive = no clear call, values can overlap the other calls; also: % is scaled to controls: 0 for no effect and ±100 for the full control effect
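Cells plated overnight at 1500 cells/well, then exposed to library compounds with dopamine controls for 90 minutes at 37 degrees C. DiscoveRx reagent added for 30–60 minutes at room temperature; luminescence read, quantitative HTS format.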
TGFb inhibitor – qHTS for Inhibitors of TGF-b | hit rate 1.2% among 410,000 | AID 588855, 2011 | Potency, µM (series often up to 46.1 µM), for inactives: top-dose activity, negative = inhibition, most hits filed as inhibitors | HepG2 CAGA-GFP TGF-b/SMAD3 reporter, GFP fluorescence, 18 h; TGF-beta stimulated, 500 pg/mL final; also: potency is read from the fitted curve at half-maximal effect; % is scaled to controls: 0 for no effect and ±100 for the full control effect; nearly all actives have a fitted effect of over 65% in size
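HEPG2 CAGA-GFP, 1000 cells/well; 2 h settle, 37 C; cpd via pin tool; TGF-b 500 pg/mL final; 18 h, 37 C; GFP imaging ex488/em500-530; %Activity normalised to -TGF-b and +DMSO controls; CRC fit, curve class.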
Starred values were filed as active, the others as inactive; i = inactive; ? = inconclusive; / = no result shown. A selection: hits, their analogues and other compounds. The true share with any hit is near 4.8%. Unless noted, calls follow the shape of the dose curve; as a rule, active = well fitted curve in the direction sought with a large enough effect; inconclusive = small, poorly fitted or top-dose-only effect, or another doubt; inactive = no such curve, though single readings can be large; an effect the other way counts as inactive or inconclusive.

SMILES	S2 tox	HepG2 viability	ATXN2 expr inh	DRD3 agonist	D3 antag	TGFb inhibitor
COc1ccc(NS(=O)(=O)c2cc(NC(=O)c3ccccn3)ccc2OC)cc1Br	i	-13%	-3%	-2	-51*	-24%
Cc1c(NC(=O)c2sc3ccccc3c2Cl)cccc1-c1nc2ccccc2o1	i	-11%	10%	-8	/	17%
C=C1C=C(C(F)F)n2ncc(C(=O)N3CCc4ccccc4C3)c2N1	/	20%	/	/	/	9%
O=C(Nc1ccc(Cl)c(Cl)c1)C1CCN(C(=O)c2ccco2)CC1	i	-24%	-26%	-13	-81*	?
CN1CCN(Cc2ccc(Sc3ccc(Cl)cc3)c([N+](=O)[O-])c2)CC1	i	-22%	-19%	-44	-55*	-3%
Cc1[nH]n(-c2ccccc2)c(=O)c1/C=N/n1c(C)nc2ccccc2c1=O	i	-37%	-13%	4	-52*	1%
COc1ccc(C2C3C=CCC(c4cccc(-c5ccc(N(C)C)cc5)c4)C3C(=O)N2Cc2ccccc2)cc1Cl (configuration not stated)	/	10%	/	/	/	-1%
CCCCCC(=O)NNC(=O)c1ccc(-c2ccccc2)cc1	i	1%	0%	36*	30	4%
CC(=O)N(/N=C1\Sc2ccccc2C1=O)c1ccccc1	i	0%	54%	-2	-59*	8%
COc1ccc(OC)c(CN2CCN(CCc3ccccc3)C(CCO)C2)c1 (configuration not stated)	i	-5%	-14%	-15	-56*	14%
O=C(COc1ccccc1)N[C@@H]1c2ccccc2CC[C@@H]1OCc1ccccc1	i	-16%	-3%	-24	0	-27%
COc1ccccc1NC(=S)NNC(=O)c1ccc(O)cc1	i	2%	50%	-2	-83*	-8%
CCOc1ccc(CNc2ccc(N3CCCC3)cc2)cc1	i	-32%	11%	-6	-12	?
O=S(=O)(CCN1CCN(C(c2ccccc2)c2ccccc2)CC1)C(F)(F)F	i	-26%	?	0	-50*	?
Cc1cc(C)c(S(=O)(=O)N/N=C/c2ccc3c(c2)OCO3)c(C)c1	i	-23%	0%	6	-71*	-13%
COc1ccc(/C=C2/Sc3ccc(C(=O)NCCN4CCCCCC4)cc3NC2=O)cc1	28µM*	13µM*	/	2	-15	25µM*
O=C(CN1CCN(Cc2ccc3c(c2)OCO3)CC1)Nc1ccc2c(c1)OCO2	i	-5%	-12%	-5	?	-1%
COC(=O)c1sc(NC(=O)c2ccc(C)o2)nc1C	i	-46%	33%	-3	-6	-30%
COc1cc(NC(=O)c2nc3cc(C)c(C)cc3n(C)c2=O)cc(OC)c1OC	i	7%	1%	3	/	-19%
CN1CCCN(Cc2ccccc2C(F)(F)F)CC1	i	-3%	-10%	-6	-84*	-1%
Cc1cc(O)c2c(C)c(CC(=O)NCc3ccccc3Cl)c(=O)oc2c1	i	-7%	3%	7	/	-4%
COc1cc(NS(=O)(=O)c2ccc3[nH]c4c(c3c2)CCCCCC4)cc(OC)c1	?	-103%	?	0	/	13µM*
Oc1ccccc1-c1nc(NCc2ccco2)c2ccccc2n1	i	-31%	-28%	-1	13	27%
COC(=O)C1CCN(C(c2cc(OC)c(OC)c(OC)c2)c2sc3nc(C)nn3c2O)CC1 (configuration not stated)	/	1%	-4%	2	15	15%
Oc1ccc(N=Nc2ccc3c(c2)OCCO3)c2cccnc12	10µM*	1%	?	18	?	4%
SMILES	S2 tox	HepG2 viability	ATXN2 expr inh	DRD3 agonist	D3 antag	TGFb inhibitor
O=C(NCCCNc1nc(Nc2cccc(NC(=O)N3CCCC3)c2)ncc1I)c1cccs1	/	/	14µM*	/	/	/
COc1ccc(S(=O)(=O)N2CCC(C(=O)N3CCN(C)CC3)CC2)cc1Cl	i	-17%	0%	-3	11	-16%
FC(F)(F)c1cc(Nc2ccccc2)nc(-c2ccccn2)n1	i	-7%	?	-2	-5	-20%
COc1cc(OC)cc(C(=O)Nc2ccc(S(=O)(=O)N3CCCCC3c3cccnc3)cc2)c1 (configuration not stated)	/	-37%	/	-35	/	-10%
CCOc1ccc(NC2=C(OC)C(=O)c3ccccc3C2=O)cc1	?	-83%	-4%	11	-23	11µM*
Cc1ccc(CNCc2c(C(=O)O)n(Cc3ccc(C)cc3)c3cc(C)ccc23)cc1	/	-108%	?	0	/	28µM*
COc1ccc(OC)c(NC(=O)C2CCCN(S(=O)(=O)c3ccc4[nH]c(=O)ccc4c3)C2)c1 (configuration not stated)	/	-26%	/	4	/	-18%
COc1ccc(Cl)cc1NC(=O)Cn1cnc2sc(C)c(S(=O)(=O)N3CCN(c4ccccc4OC)CC3)c2c1=O	i	0%	14%	3	/	0%
Cc1cc(Br)cn2c(Cc3ccccc3)c(-c3cccc(Cl)c3)nc12	i	/	19%	-2	-60*	/
COc1ccc(NC(=O)c2cc(S(=O)(=O)N3CCCC(C)C3)cn2C)c(OC)c1 (configuration not stated)	i	1%	3%	5	/	3%
Cc1ccccc1CN1C(=O)C(O)(c2c[nH]c3ccccc23)c2cc(Cl)ccc21 (configuration not stated)	i	11µM*	-24%	-8	/	16µM*
CC1(C)Oc2ccc3ccc(=O)oc3c2/C(=C/NNC(N)=O)C1=O	i	0%	/	-35	-111*	10%
S=c1[nH]nc(-c2cc(-c3ccccc3)n[nH]2)n1/N=C/c1ccc(Cl)c(Cl)c1	?	-16%	-5%	-4	-8	?
CCOc1cccc(C2C=C(c3ccc4c(c3)OCO4)NC(c3ccccc3Cl)N2)c1O (configuration not stated)	/	-27%	/	/	/	?
CCc1ccc(C(=O)Nc2cc(CN3CCN(C)CC3)cc(C(F)(F)F)c2)cc1C#Cc1cnc2ccnn2c1	/	/	24µM*	/	/	/

Compound activity (PubChem BioAssay)
